Experimental data taken from PubChem BioAssay AID463173 (ICCB-Longwood Screening Facility, Harvard Medical School, 2010).
Screen size: about 52,000 compounds; about 1,700 (3.3%) were called active. The full list was thinned out, with actives kept by preference. A number with no mark means an inactive call. Cut-off read from the data, not from the text of the source: active = survival mostly below about 52% (no sharp cut-off); inactive = mostly above about 56%.

What follows are compounds tested on Wild type (assay: S. aureus survival, RN4220 and DeltatarO strains – OD600, teichoic acid synthesis inhibitors, primary screen (AID 463173)). Conditions: S. aureus RN4220 wild type/DeltatarO growth, OD600, 18 h, stronger effect = lower value, screened at 18.75 µg/mL (by protocol).

Compound	survival
Cc1ccc(-c2onc(C)c2C)cc1S(=O)(=O)NCc1cccs1	119%
Cc1ccc(C)c(CN2CCCN(Cc3ccc(F)cc3)S2(=O)=O)c1	-6% (active)
CCc1cccc(C)c1Nc1c(-c2ccsc2)nc2ncccn12	66%
Cc1cn2c(=O)cc(COc3ccccc3NC(=O)c3ccc(Cl)cc3)nc2s1	85%
Cc1ccc(Cc2nc3ccccc3nc2SCC(=O)N2CCC(C)CC2)cc1	77%
CC(C)c1ccc(NC(=O)CN2C(=O)COc3ccc(S(=O)(=O)N4CCCCCC4)cc32)cc1	109%
Cc1cccc(N2CCN(C(=O)C3CCN(c4ncnc5c4nc4n5CCCCC4)CC3)CC2C)c1 (stereo not drawn)	1% (active)
Cc1cccc(S(=O)(=O)c2cn(Cc3ccccc3)c3cc(N4CCCCC4C)c(F)cc3c2=O)c1 (stereo not drawn)	71%
COc1ccc(-c2cc(C(=O)Nc3c(C)n(C)n(-c4ccccc4)c3=O)no2)cc1	73%
CN1CCN(C(CNC(=O)C(=O)Nc2ccc(F)cc2)c2cccnc2)CC1 (stereo not drawn)	96%
O=C(Nc1nnc(S(=O)(=O)N2CCCc3ccccc32)s1)c1cccc(Cl)c1	6% (active)
COc1ccc(Cl)cc1NC(=O)CN1C(=O)C(C)(C)c2cc(S(=O)(=O)N3CCCCC3)ccc21	81%
Cc1cc(Cl)ccc1NC(=O)Cn1nc(C)c2c(C)n(-c3ccccc3)nc2c1=O	45%
CCCN1Cc2cccc(C(=O)Nc3ccc(C(C)=O)cc3)c2C1=O	89%
CCOc1ccccc1N(C)C(=O)c1c2c(nc3ccccc13)C(=O)N(C1CCCCC1)C2	90%
CC(C)(C)OC(=O)N1CCC(c2c(C(=O)N3CCN(c4ncccn4)CC3)cnn2-c2ccccc2)CC1	87%
O=C(Nc1ccc(N2CCC(N3CCCCC3)CC2)c(C(=O)O)c1)c1ccc(Br)cc1	75%
Cc1ccc(-c2c(C(=O)NCc3ccc(F)cc3)oc(=O)c3ccccc23)cc1	76%
CC(=O)N1CCc2c(sc3c2c(=O)n(CCc2ccccc2)c(=O)n3Cc2ccc(Cl)cc2)C1	65%
Cc1ccc(-n2ncc(C(=O)Nc3ccc4c(c3)OCCO4)c2C2CCN(C(=O)OC(C)(C)C)CC2)cc1C	82%
Cc1ccc(C)c(CSc2nnc(C)n3c2cc2sccc23)c1	65%
CCOC(=O)c1c(NC(=O)COc2cccc(C)c2C)sc(C(C)=O)c1C	130%
CCn1cc2nc(SCc3ccc(F)cc3)n(CCc3ccccc3)c(=O)c2n1	77%
COc1ccc(N2CCN(CC(O)COc3ccccc3C(C)(C)C)CC2)cc1 (stereo not drawn)	-3% (active)
CCCOc1ccc(C2C(=O)N(C3CCCCC3)CC(=O)N2C2CCCCC2)cc1OC (stereo not drawn)	77%
COc1ccc(-c2cccc(NS(=O)(=O)c3ccc(C)s3)c2)nn1	91%
COc1ccccc1N1CCN(C(=O)Cc2c(C(=O)O)c(C)cn2C)CC1	-6% (active)
CN(C)CCCNc1cc(N2CCN(C3CCCCC3)CC2)c2noc3c2c1C(=O)c1ccccc1-3	72%
